From PubChem BioAssay AID2796 (The Scripps Research Institute Molecular Screening Center, 2010)
The whole screen tested about 320,000 compounds, of which about 8,000 (2.5%) were called active. Only a selection was taken, and actives are over-represented in it overall. Unmarked numbers belong to inactive results. Rule as the data show it: active = activation above about 47%; inactive = the rest.

Molecular target: Aryl hydrocarbon receptor (Homo sapiens) (UniProt P35869)
Assay: AHR activators, primary screen, cell-based, luminescence, luciferase reporter, human (AID 2796);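 also: 0% = vehicle wells and 100% = reference agonist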
Conditions: AHR-responsive luciferase reporter cells, at 5 µM, active compounds read high

Sequence of Aryl hydrocarbon receptor (Homo sapiens) (P35869 whole entry, looked up): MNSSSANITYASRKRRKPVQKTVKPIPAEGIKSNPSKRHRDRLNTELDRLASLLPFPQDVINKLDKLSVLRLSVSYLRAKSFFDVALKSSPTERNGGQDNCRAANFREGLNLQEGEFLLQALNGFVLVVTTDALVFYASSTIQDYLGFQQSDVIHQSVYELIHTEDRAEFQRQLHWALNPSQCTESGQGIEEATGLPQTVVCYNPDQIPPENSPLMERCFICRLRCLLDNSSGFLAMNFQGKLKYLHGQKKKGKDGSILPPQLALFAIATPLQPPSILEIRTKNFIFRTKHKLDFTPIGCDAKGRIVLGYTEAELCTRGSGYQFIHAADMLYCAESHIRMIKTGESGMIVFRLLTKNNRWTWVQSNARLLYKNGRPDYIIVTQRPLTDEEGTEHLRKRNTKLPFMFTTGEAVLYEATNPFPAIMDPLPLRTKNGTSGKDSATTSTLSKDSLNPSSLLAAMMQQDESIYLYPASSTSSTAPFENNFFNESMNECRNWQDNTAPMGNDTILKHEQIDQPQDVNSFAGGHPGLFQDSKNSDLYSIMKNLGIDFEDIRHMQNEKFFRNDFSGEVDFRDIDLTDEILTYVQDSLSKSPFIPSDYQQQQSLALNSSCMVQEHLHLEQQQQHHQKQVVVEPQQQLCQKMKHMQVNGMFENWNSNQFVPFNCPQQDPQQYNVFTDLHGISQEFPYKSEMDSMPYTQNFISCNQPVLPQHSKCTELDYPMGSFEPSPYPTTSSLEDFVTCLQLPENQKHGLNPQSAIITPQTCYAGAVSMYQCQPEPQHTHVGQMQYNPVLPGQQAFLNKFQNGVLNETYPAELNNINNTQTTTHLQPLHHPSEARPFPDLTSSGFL

| Compound | activation |
| --- | --- |
| O=C(Nc1cccc(Cl)c1)C1CCCN(c2cnccn2)C1 (stereo unspecified) | 82.4% (active) |
| CC[n+]1cc(C)ccc1/C=C/c1ccc(N(C)C)cc1 | -0.11% |
| COc1ccc(CN2CCC(n3nccc3NC(=O)CCCc3ccccc3)CC2)cc1C | -8.72% |
| O=C(CN1CCN(c2ccc(Cl)cc2)CC1)c1ccccc1 | 73.2% (active) |
| COc1ccc(Cl)cc1C(=O)NNC(=S)NC(=O)/C=C/c1ccco1 | 4.8% |
| Cc1cc(=O)oc2cc(OCC(=O)Nc3nnc(C4CC4)s3)ccc12 | 9.3% |
| CCCCCCC(=O)Nc1nc(C)c(-c2csc(Nc3cc(Cl)ccc3OC)n2)s1 | 40.2% |
| Cc1ccc(C)c(NC(=O)COC(=O)CSc2ccccc2)c1 | -0.94% |
| CC1CN(C(=O)c2ccc3c(c2)OCO3)OC(c2ccccc2)O1 (stereo unspecified) | 3.64% |
| N#C/C(=C(/O)Cc1cccc2ccccc12)c1nc2ccccc2s1 | 9.95% |
| Cc1ccc(C(=O)NC(=S)NCc2cccnc2)cc1 | 70.4% (active) |
| CC(C)C[C@H](CO)Nc1nc(N(C)c2cccc(Cl)c2)c2ncn(C(C)C)c2n1 | 14.5% |
| O=C(CSc1ccccn1)Nc1nc2c(ccc3ccccc32)s1 | 96.3% (active) |
| COC(=O)c1cc(C(=O)OCC(=O)Nc2cc(C)on2)cc([N+](=O)[O-])c1 | 0.26% |
| Brc1ccc2c(c1)[C@H]1OCC[C@H]1[C@@H](c1cccs1)N2 | 77.4% (active) |
| N#C/C(=C\c1cccnc1)C(=O)Nc1ccc(SC(F)F)cc1 | 3.63% |
| COc1ccc2c(C)cc(SCC(=O)NCC3CCCO3)nc2c1 (stereo unspecified) | 17.6% |
| Cc1nnc(NC(=O)/C=C/c2ccco2)s1 | 120% (active) |
| CCSc1nsc(NC(=O)Nc2ccccc2OC)n1 | -2.87% |
| CCC1(c2ccccc2)NC(=O)N(CC(=O)Nc2ccccc2C(=O)NC2CCCC2)C1=O (stereo unspecified) | 1.57% |
| O=C(Nn1cnc2ccccc2c1=O)c1ccccc1 | 4.61% |

| Compound | activation |
| --- | --- |
| CC(C)OC(=O)Cn1nc(C(F)(F)F)c2c1CCCC2 | -2.63% |
| c1ccc(NCc2cccc3ccccc23)nc1 | 67.9% (active) |
| O=C(Nc1ccc(NC(=O)c2cccs2)cn1)c1ccco1 | -2.71% |
| CCNC(=O)NC(=O)C(C)OC(=O)C1CCN(S(=O)(=O)c2ccccc2F)CC1 (stereo unspecified) | -0.8% |
| CC(C)(C)Nc1c(N)c(=O)oc2ccccc12 | -0.9% |
| COc1cc(C(=O)Nc2nccs2)cc(OC)c1OC | 51.3% (active) |
| Cc1cc(C)nc(SCc2nnc(SCC(=O)OC3CCCCC3)o2)n1 | 0.2% |
| Cc1ccc(NC(=O)NCC(c2cccnc2)N2CCOCC2)cc1 (stereo unspecified) | 3.2% |
| COc1ccccc1NC(=O)C1=C(C)Nc2ncnn2C1c1ccc(C)o1 (stereo unspecified) | 13.1% |
| N#Cc1ccc(C(=O)Nc2cccc3cccnc23)c(F)c1 | -3.07% |
| N#Cc1cc([N+](=O)[O-])ccc1NC(=O)COC(=O)c1cnccn1 | 10.8% |
| CCCNC(=O)COc1coc(CN2CCN(Cc3ccccc3)CC2)cc1=O | 1.71% |
| O=C(Cn1cnc2ccccc2c1=O)NCC1COc2ccccc2O1 (stereo unspecified) | 0.29% |
| COc1ccc(Nc2ncnc3sc(C)cc23)cc1 | 37% |
| CCOC(=O)c1c(S(=O)(=O)Nc2cccc(Cl)c2)c(C)n(C)c1C | 21.5% |
| CCOc1ccccc1NC(=O)c1cccnc1 | 93.9% (active) |
| COc1ccc2[nH]c(C(=O)Nc3ccccc3Cl)cc2c1 | 21% |
| O=C(NNC(=O)c1cc2c(s1)CCCC2)c1ccccc1 | 4.72% |
| Cc1cnc(C(=O)OCc2c(C)cc(C(C)(C)C)cc2C)cn1 | 3.96% |
| S=c1[nH]nc(-c2cc(-c3ccsc3)n[nH]2)n1-c1ccccc1 | 84% (active) |
| CCOC(=O)c1ccc(NC(=O)c2cc(=O)[nH]c3ccccc23)cc1 | -0.98% |

| Compound | activation |
| --- | --- |
| COc1ccccc1NC(=O)C1=C(C)NC2=C(C(=O)CCC2)C1c1ccc(C)o1 (stereo unspecified) | 102% (active) |
| CC(=O)N1c2ccc(S(=O)(=O)N3CCCC(C(=O)Nc4ccc(C)cc4C)C3)cc2CC1C (stereo unspecified) | 0.6% |
| CS(=O)(=O)c1ccc2nc(NC(=O)c3ccc(Cl)nc3)sc2c1 | -5.2% |
| Cc1ccc(Sc2cc(N3CCOCC3)nc(-c3ccccc3)n2)cc1 | 3.2% |
| Cc1ccc(C(=O)OCC(=O)N2CC(C)CC(C)C2)cc1S(=O)(=O)N1CCCCC1 (stereo unspecified) | 0.38% |
| COC(=O)C1=C(C)N(c2ccc(C)cc2)/C(=C/c2ccc(O)cc2)C1=O | 2.06% |
| O=C(Nc1ncc2c(n1)-c1ccccc1OC2)c1ccc(Cl)cc1 | 37% |
| CCc1ccccc1N(CC(=O)N1CCN(c2ccccc2F)CC1)S(C)(=O)=O | -0.81% |
| CN(C)c1ccc(NC(=O)CN2C3CCCC2CC(NC(=O)c2ccccc2)C3)cc1 (stereo unspecified) | 7.23% |
| Cc1noc(C)c1/C=N/Nc1ccc2ccccc2n1 | 83.3% (active) |
| CC(C)[C@H](NC(=O)N1CCn2c1nc1ccccc12)C(=O)NCc1ccc2c(c1)OCO2 | 6.92% |
| Nc1nnn(CC(=O)N/N=C/c2ccccc2)n1 | 0.68% |
| O=C(NC1CCCC1)C(c1c(F)cccc1Cl)N(C(=O)c1csnn1)C1CC1 (stereo unspecified) | 1.3% |
| COc1ccc2oc(-c3cccc(NC(=O)CSc4ccc(Cl)cc4)c3)nc2c1 | 28.6% |
| C/C(=N\Nc1ncc(Cl)cc1Cl)c1ccc(S(=O)(=O)NCc2ccco2)cc1 | 29.9% |
| C=CCNc1nc(C)nc(OC)n1 | -0.26% |
| CC1=CC=CC2=N/C(=N\S(=O)(=O)c3ccc(F)cc3F)c3ccccc3CN12 | 68.7% (active) |
| COc1ccc(Oc2cn[nH]c2-c2ccc(OC)cc2O)cc1 | 6.87% |
| COc1ccc([N+](=O)[O-])cc1-c1nc2ccccc2nc1-c1ccccc1 | 3.27% |
